Measured values as given in PubChem BioAssay (NCI).
Compounds without any hit were thinned out: in the full panel of roughly 79,000, 15% have a hit. A number with no mark means an inactive call. Activity calls are given as the source filed them. Cut-off read from the data, not from the text of the source: active = growth inhibition above about 70%; inactive = the rest.

Legend:
[1] = NCI Yeast Anticancer Drug Screen. Data for the rad50 strain (AID 155);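 note: 0% = growth of vehicle-only cultures of the same strain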; settings: S. cerevisiae rad50 strain growth inhibition; at 50.0 µM; stronger effect = higher value
Outline: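 Relative growth inhibition (compound vs vehicle) was measured in yeast with a defined repair-gene alteration.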

[2] = NCI Yeast Anticancer Drug Screen. Data for the mec2-1 strain (AID 157); settings: S. cerevisiae mec2-1 strain, at 50.0 µM, stronger effect = higher value
Outline: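 Cells of the genetically defined mec2-1 yeast strain are incubated with test compound. Inhibition of growth is calculated against vehicle-treated controls.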

[3] = NCI Yeast Anticancer Drug Screen. Data for the sgs1 mgt1 strain (AID 161);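 note: 0% = growth of cultures given vehicle only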; settings: S. cerevisiae sgs1 mgt1 strain, at 50.0 µM, stronger effect = higher value
Outline: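 Read-out: growth inhibition vs vehicle controls. Cells: mutant yeast strain deficient in DNA damage repair.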

[4] = NCI Yeast Anticancer Drug Screen. Data for the cln2 rad14 strain (AID 165);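 note: 0% = growth equal to vehicle treated cultures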; settings: S. cerevisiae cln2 rad14 strain, at 50.0 µM, stronger effect = higher value
Outline: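 The screen exposed genetically defined yeast (cln2 rad14) to test compounds and scored growth inhibition relative to vehicle-treated controls.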

[5] = NCI Yeast Anticancer Drug Screen. Data for the bub3 strain (AID 167); settings: S. cerevisiae bub3 mutant strain, at 50.0 µM, stronger effect = higher value
Outline: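 Screening used yeast with an engineered genetic alteration affecting cell cycle control. Compound-exposed cultures were compared with vehicle cultures, and reduced growth was taken as inhibition.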

[6] = NCI Yeast Anticancer Drug Screen. Data for the mlh1 rad18 strain (AID 175); settings: S. cerevisiae mlh1 rad18 strain growth inhibition; at 50.0 µM; stronger effect = higher value
Outline: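 Compound-treated yeast growth, normalised to vehicle controls. Strain bears defined DNA repair mutations.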

SMILES	growth inhibition [1]	growth inhibition [2]	growth inhibition [3]	growth inhibition [4]	growth inhibition [5]	growth inhibition [6]
NC(=O)c1[nH]c(N=Nc2ccc(S(N)(=O)=O)cc2)nc1N	28.6%	13.6%	15%	-5.1%	-15.7%	17.9%
OC1CSc2ccccc2-n2cccc21 (stereo not drawn)	25.8%	6.4%	21.8%	32.9%	6.75%	16.4%
COc1ccc(/C=N/Nc2c([N+](=O)[O-])cc(C)cc2[N+](=O)[O-])cc1	35.1%	13.2%	16.3%	13%	11.8%	7.8%
Cc1ccc(N=NNc2ccccc2)cc1	-7.7%	-8.05%	-7.65%	-13.9%	-11.3%	-7.6%
CCN(c1ccccc1)S(=O)(=O)c1cc(N)ccc1C	-23.8%	-10.7%	2.55%	-2.8%	-0.25%	4.55%
N#CC(/C(=N/NC(=O)C(=O)NN)C(=O)NC12CC3CC(CC(C3)C1)C2)c1ccccc1 (stereo not drawn)	16.1%	10.8%	1%	1.4%	30.6%	-2.05%
CCC1(c2ccc(N3C(=O)c4cc(OC)c(OC)cc4C3=O)cc2)CCC(=O)NC1=O (stereo not drawn)	-6.25%	7.65%	-7.25%	-16.1%	-16%	-32.8%
Nc1nc(N)c2nc(-c3ccc([N+](=O)[O-])cc3)c(Cl)nc2n1	-8.2%	-16.3%	-11.9%	-44.9%	-27%	-28.7%
CCNC(=O)CCC(NS(=O)(=O)c1ccc(NC(=O)c2ccc(Cl)cc2)cc1)C(=O)O (stereo not drawn)	0.8%	-4.95%	-26%	-4.6%	0.1%	-1.9%
Cn1c(=O)c2c(nc(C(=N)SCC(=O)O)n2C)n(C)c1=O	3.1%	16.4%	15.8%	55%	-44.8%	3.8%
CC(C)(C)c1ccc(-c2nc3ccc(Cl)cc3c(=O)o2)cc1	-26.6%	-24.5%	-7.85%	-48.3%	-17.6%	0.45%
OCC1COc2cc(Cl)c(Cl)cc2O1 (stereo not drawn)	47.8%	9.65%	33.3%	15%	36.9%	50.2%
Cc1sc2nc3n(c(=O)c2c1C)N=CN(c1ccccc1)C3	3%	4%	2.1%	-12.8%	-3.5%	-16.7%
CCOC(=O)CCCCCOC1CCCCO1 (stereo not drawn)	7.4%	18.2%	11.2%	-0.1%	-7.35%	-10.5%
CC(=O)c1cnn(C(N)=O)c1C	-42.6%	-18.5%	-23.7%	-46.5%	13.5%	-5.75%
O=C(O)c1cscn1.O=C(O)c1cscn1.[I][Pt][I]	5.75%	3.55%	13.9%	-17.1%	0.9%	48%
COc1cc(NC=O)c2c(c1)SCC(=O)N2	-1.75%	-52.5%	-8.75%	6.7%	6.2%	-6.6%
O=c1[nH]c2cc([N+](=O)[O-])ccc2nc1/C(=N\Nc1ccccc1)C(O)c1ccc2c(c1)OCO2 (stereo not drawn)	26.5%	5.4%	21.6%	29.4%	10.2%	41.1%
C=CCc1cc(Br)ccc1O	20.7%	5.9%	-9.85%	11.1%	-17.4%	33.5%

SMILES	growth inhibition [1]	growth inhibition [2]	growth inhibition [3]	growth inhibition [4]	growth inhibition [5]	growth inhibition [6]
CC(=O)Cc1nc(N)nc(Nc2ccc(Cl)c(Cl)c2)n1	-8.9%	13.7%	-10.1%	-11.3%	-13%	-20.5%
COc1ccc(NC(C)=O)c([N+](=O)[O-])c1	23.3%	0.25%	19.3%	16.3%	-8.35%	6.3%
Cc1c(CCC(C)C)oc2cc3oc(CCC(C)C)c(C)c3cc12	21.7%	2.2%	2%	-4.8%	6.3%	18.5%
O=C(CI)Nc1ccc(Cl)c(Cl)c1	99.7% (active)	99.3% (active)	99.8% (active)	99.6% (active)	99.8% (active)	99.7% (active)
S=c1sc2c(Cl)ncnc2n1-c1ccccc1	1.55%	24.4%	13.2%	11.8%	9.7%	5.6%
C[C@]1(CO)CCC[C@@]2(C)C1CC[C@H]1CC3C[C@]12CC[C@]3(C)O (stereo partly drawn)	47.2%	8%	41.2%	28.4%	32.6%	54.3%
Cc1nc2[nH]ncn2c(=O)c1CCCl	20.9%	-31.9%	-11.9%	-7.55%	8.1%	9.4%
CC1(c2ccccc2)OCCS1 (stereo not drawn)	40.7%	21.1%	19.8%	14.6%	1.1%	28.8%
Cc1cccc(SC(=O)Nc2cc([N+](=O)[O-])ccc2Cl)c1	6.9%	4.4%	11.6%	10.6%	17.6%	20.5%
COC(=O)c1ccc(/C=C/c2cc(O)ccc2O)cc1	16.5%	25.8%	56.6%	44.5%	52.5%	75% (active)
CN1CCC(O)(C#N)CC1	-5.55%	2%	-13.6%	-42.6%	10.1%	-2.85%
Cc1ccccc1/C1=C/CCCCCC1	-8.1%	11.3%	-10.4%	-21.6%	19.5%	-5.05%
CC(=O)Nc1ccc(N)cc1N	-1.3%	-37.8%	-17.9%	29.7%	-6.35%	13.8%
CCC(C)OC(=Nc1ccccc1)c1ccccc1 (stereo not drawn)	-4.05%	5.95%	-4.5%	15.7%	-6.7%	2.4%
Cc1cnoc1/N=C1\C=C(Nc2oncc2C)C(=O)c2ccccc21	-14.7%	-6.55%	-31.9%	2.9%	-17.3%	-8.85%
CC(=O)NNC(=S)/N=C\c1c(O)[nH]c(=O)[nH]c1=O	-23.1%	-30.1%	-15.4%	-0.6%	-4%	-9.85%
FC(F)(F)c1cc(Br)c2ccc3ncccc3c2n1	6.5%	8.3%	-1.05%	-5.2%	6.8%	3.1%
O=[N+]([O-])c1ccc(Sc2cccs2)c([N+](=O)[O-])c1	-12.8%	28.9%	18.9%	4.1%	13.9%	57%
COC(=O)/C=C(/C(=O)OC)C1(C)c2cc(C(=O)OC)c(C(=O)OC)c(N)c2C(=N)N1c1ccccc1 (stereo not drawn)	-3.75%	25.9%	1%	-12.4%	-5.15%	-0.9%
